From PubChem BioAssay AID1423 (NMMLSC, 2008)
About 750 (0.34%) of roughly 220,000 compounds were called active. This excerpt belongs to a sample that is enriched for actives. Unmarked numbers belong to inactive results. Rule as the data show it: active = response below about 60% or above about 140%; inactive = in between.

Target: Guanine nucleotide-binding protein G(o) subunit alpha (Homo sapiens) (UniProt P09471)
Experiment: RGS8-Galphao binding modulators, primary screen, biochemical, multiplexed bead flow cytometry (AID 1423);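 also: Galphao activated as the GDP aluminium fluoride complex binding bead-coupled RGS8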
Settings: at 10 µM, actives lie on both sides

Chain of Guanine nucleotide-binding protein G(o) subunit alpha (Homo sapiens) (P09471 whole entry, looked up): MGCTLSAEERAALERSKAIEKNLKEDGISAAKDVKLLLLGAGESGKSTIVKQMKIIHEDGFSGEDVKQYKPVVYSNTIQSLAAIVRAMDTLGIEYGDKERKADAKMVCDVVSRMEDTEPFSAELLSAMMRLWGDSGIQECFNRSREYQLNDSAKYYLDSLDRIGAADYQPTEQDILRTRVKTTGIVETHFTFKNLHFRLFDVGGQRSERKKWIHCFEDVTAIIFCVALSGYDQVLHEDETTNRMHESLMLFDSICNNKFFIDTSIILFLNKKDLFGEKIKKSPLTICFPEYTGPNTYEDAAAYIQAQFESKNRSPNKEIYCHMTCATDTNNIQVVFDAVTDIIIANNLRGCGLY

| Structure (SMILES) | response (percent of control binding) |
| --- | --- |
| COC(=O)Nc1ncc(CN2CCCCC2)s1 | 111% |
| Cc1ccccc1Cn1nc(C)c(NC(=O)C(F)(F)F)c1C | 106% |
| CCCCC(CC(C)O)c1n[nH]c(=S)n1-c1ccccc1 (stereo not drawn) | 108% |
| CS(=O)(=O)N(Cc1ccccc1)c1ccc(C(=O)NN=C2CCCCCC2)cc1 | 103% |
| N=C1C(=O)OCC1c1ccccc1NC(=O)CN1CCCCC1 (stereo not drawn) | 100% |
| COc1ccc(COCC(O)CN2CCC(C(N)=O)CC2)cc1 (stereo not drawn) | 104% |
| O=C(C1CC1)N1N=C2CCCCC2C1(O)C(F)(F)F (stereo not drawn) | 100% |
| O=C(CN1CCOCC1)Nc1ccc(NC(=O)CN2CCOCC2)c(Cl)c1 | 100% |
| CCOc1ccccc1NC(=O)c1cc(S(=O)(=O)N2CCC3(CC2)OCCO3)ccc1F | 33% (active) |
| O=C(COc1ccccc1)N1CCc2ccccc2C1 | 101% |
| COc1ccc(CC(=O)N[C@@H](CCSC)c2nc3ccccc3[nH]2)cc1 | 106% |
| CC1=CC2=NC(=O)/C(=C/c3coc4ccccc4c3=O)C(=N)N2O1 | 108% |
| Cc1ccc(S(=O)(=O)N2CCOCC2)cc1C(=O)NC(=S)N(Cc1ccccc1)C(C)C | 96.3% |
| Cc1ccc(NCc2n[nH]c(=S)n2-c2ccccc2)cc1Cl | 99.7% |
| CC(OC(=O)c1ccc2ccccc2n1)C(=O)c1ccccc1 (stereo not drawn) | 103% |
| O=C(CN1CCCCCC1)N1c2ccccc2Sc2ccc(C(F)(F)F)cc21 | 107% |
| COC(=O)c1cc(NC(=O)C2C3C=CC(C3)C2C(=O)O)cc(C(=O)OC)c1 (stereo not drawn) | 100% |
| O=[N+]([O-])c1ccccc1Nc1ccc(O)cc1 | 102% |
| O=C(CCCl)Nc1ccc(S(=O)(=O)NCc2ccco2)cc1 | 98.5% |
| CCc1nnc(NC(=O)CCCSc2nc3ccccc3[nH]2)s1 | 101% |
| Cn1c(=O)c2c(n(Cc3ccccc3)c1=O)NC(=O)C2CC(=O)N1CCc2ccccc2C1 (stereo not drawn) | 12.1% (active) |
| OC(c1nc2ccccc2[nH]1)C(O)C(O)C(O)c1nc2ccccc2[nH]1 (stereo not drawn) | 100% |
| COC(=O)C1=C(C)N(c2ccc(C)cc2)/C(=C/c2ccc(O)cc2)C1=O | 99.9% |
| Cc1cccc(C)c1NC(=O)Nc1ccccc1-n1ccnc1 | 101% |

| Structure (SMILES) | response (percent of control binding) |
| --- | --- |
| COc1cc(OC)cc(C(=O)NCCSCc2ccco2)c1 | 97.9% |
| Cc1ccc(NC(=O)/C(=C/c2ccc([N+](=O)[O-])cc2)NC(=O)c2ccccc2)cc1 | 106% |
| Cc1ccc(NC(=O)NCC(c2cccnc2)N2CCOCC2)cc1 (stereo not drawn) | 103% |
| Cn1nc(-c2ccccc2)c(CO)c1Sc1ccccc1 | 95.1% |
| CC(NC(=O)CCC(=O)N1CCN(S(=O)(=O)c2ccc(Cl)cc2)CC1)c1ccccc1 (stereo not drawn) | 101% |
| Cc1ccc(Cn2c(SCC(=O)N/N=C/c3ccccc3OCC(=O)O)nc3ccccc32)cc1 | 104% |
| CCSc1nc(C)c(CCOc2cccc(C)c2)c(=O)[nH]1 | 101% |
| O=C(CN1CCOCC1)Nc1c(Cl)cc(Cl)cc1Cl | 96% |
| OC(c1ccccc1)c1nccn1Cc1ccccc1 (stereo not drawn) | 97.5% |
| COc1ccc(C(=O)NNC(=O)c2cc(C)[nH]n2)cc1 | 121% |
| CC(NC(=O)COC(=O)C1CCN(S(=O)(=O)c2ccccc2C(F)(F)F)CC1)c1ccccc1 (stereo not drawn) | 148% [activator] (active) |
| CC(C)(C)C1C/C(=C/c2ccco2)C(=O)/C(=C/c2ccco2)C1 (stereo not drawn) | 97.5% |
| O=C(CCc1ccccc1)Nc1ccc(NC(=O)C2CCCCC2)nc1 | 105% |
| Cn1cc(-c2ccccc2)cc(C#N)c1=O | 103% |
| C=C(C)CNC(=S)/N=c1\scc(C)n1CC | 98.7% |
| CCc1ccc(C(=O)OCC(=O)Nc2cccc(S(=O)(=O)NC3=NCCCCC3)c2)cc1 | 104% |
| COc1cc(C(=O)NCc2ccc(-n3cccc3)cc2)cc(OC)c1OC | 103% |
| CC(=O)Nc1ccc(N2C(=O)CCC2=O)cc1C | 100% |
| NS(=O)(=O)c1ccc(CCNC(=O)c2ccc(Cl)cc2[N+](=O)[O-])cc1 | 102% |
| O=C(Nc1ccn(Cc2ccccc2)n1)c1cccc(F)c1 | 103% |
| CN1CCN(C(CNS(=O)(=O)c2cccs2)c2cccnc2)CC1 (stereo not drawn) | 10.6% (active) |
| COc1ccc(OC)c(-n2c(-c3ccn[nH]3)n[nH]c2=S)c1 | 98.6% |
| COc1ccc(C2C(C#N)=C(N)N(c3ncn[nH]3)C3=C2C(=O)CCC3)cc1 (stereo not drawn) | 100% |
| CC(C)(O)C#Cc1ccc(C(=O)N2CCC(C(N)=O)(N3CCCCC3)CC2)cc1 | 100% |

| Structure (SMILES) | response (percent of control binding) |
| --- | --- |
| COc1ccc(C(=O)COC(=O)c2ccc3ccccc3n2)cc1 | 28.9% (active) |
| COc1ccc(S(=O)(=O)N2CCCCCC2)cc1C(=O)OCC(=O)Nc1cc(C)on1 | 100% |
| COc1ccccc1CCNC(=O)CSc1nnc2ccc(-c3cccnc3)nn12 | 92.2% |
| Cc1ccccc1OCC(O)CN1CCN(c2ccccn2)CC1 (stereo not drawn) | 99.3% |
| Cc1ccc(S(=O)(=O)N2CCN(C(=O)COC(=O)c3c(C)noc3C)CC2)c(C)c1 | 103% |
| COc1ccc(CNCCCO)cc1OC | 108% |
| CC[C@H]1OC(=O)[C@H](C)[C@@H](O[C@H]2C[C@@](C)(OC)[C@@H](O)[C@H](C)O2)[C@H](C)[C@@H](O[C@@H]2O[C@H](C)C[C@H](N(C)C)[C@H]2O)[C@](C)(O)C[C@@H](C)[C@@H]2N[C@@H](COCCOC)O[C@H]([C@H]2C)[C@]1(C)O | 85.8% |
| CCOC(=O)CCNC(=O)N1CCCC(C(=O)c2ccccc2SC)C1 (stereo not drawn) | 90.6% |
| CCOc1cc2[nH]c(=S)n(CCN3CCCCC3C)c(=O)c2cc1OCC (stereo not drawn) | 111% |
| C[C@H](NC(=O)c1ccccc1Cl)C(=O)OCCOc1cccc(Cl)c1 | 105% |
| COc1ccc(CCC(=O)OCC(=O)Nc2ccc(C)c(S(=O)(=O)N(C)C)c2)cc1 | 57.7% (active) |
| Cc1cc(=O)oc2cc(OCCC[n+]3ccccc3)ccc12 | 101% |
| O=C(NNc1c2ccccc2nc2ccccc12)c1cc2ccccc2cc1O | 98.1% |
| O=C1C2N=NN(CC(=O)N3N=C(c4cccc5ccccc45)CC3c3ccccc3)C2C(=O)N1c1ccccc1 (stereo not drawn) | 90.3% |
| O=C(NCc1ccc(F)cc1)C1CCC(CNc2c(N3CCOCC3)c(=O)c2=O)CC1 (stereo not drawn) | 8.33% (active) |
| COc1cccc2c(N/N=C/c3ccco3)cc(C)nc12 | 96.9% |
| O=[N+]([O-])C(=c1ccc2c(c1)N1C3=C(CCCC3)CC3CCCCC31N=2)[N+](=O)[O-] (stereo not drawn) | 43.8% (active) |
| CC(C)(C)NC(=O)NC(=O)COC(=O)Cc1c(F)cccc1Cl | 99.5% |
| COc1ccc(C(=O)NNS(=O)(=O)c2ccc(C)cc2)cc1 | 101% |
| CCCn1nnnc1NC(=O)COc1ccc(Cl)cc1C | 11.9% (active) |
| CC(=O)Nc1nc(N(C)C)nc(N(C)C)n1 | 25.1% (active) |
| O=C(Nc1nnc(Cc2ccc(Cl)cc2)s1)c1ccncc1 | 101% |
| CCn1c(CNS(=O)(=O)c2ccc(Cl)cc2)n[nH]c1=S | 100% |
| O=C(Cc1ccccc1)NCC1OCCc2ccccc21 (stereo not drawn) | 100% |

| Structure (SMILES) | response (percent of control binding) |
| --- | --- |
| COc1cc(C2C(C(=O)c3ccc(C)o3)=C(O)C(=O)N2CCc2ccccc2)ccc1O (stereo not drawn) | 101% |
| COc1ccc(C(=O)NNc2cc(C)nc(NNC(=O)c3ccc(OC)cc3)n2)cc1 | 54% (active) |
| Cc1c(NC(=O)C(=O)N/N=C/c2cccs2)c(=O)n(-c2ccccc2)n1C | 103% |
| COc1ccc(N=C(C)c2sc3ccccc3c2O)cc1 | 97.2% |
| COc1ccccc1-n1c(-c2cc(-c3ccco3)[nH]n2)n[nH]c1=S | 6.3% (active) |
| CCCn1cc(SCC(N)=O)c2ccccc21 | 90.4% |
| Cc1ccc(Cn2ccc(NC(=O)c3cc(C(C)C)on3)n2)cc1 | 55.8% (active) |
| CN1CCN(S(=O)(=O)c2ccc(N3CCN(S(=O)(=O)c4cccs4)CC3)nc2)CC1 | 100% |
| Oc1ccc(N=Nc2nccs2)c(O)c1 | 6.26% (active) |
| Cc1cc(=O)[nH]c(SCC(=O)Nc2ccc(Br)cc2)n1 | 93.2% |
| Cc1ccc(Cn2ccc(NC(=O)C3C4CCC(C4)C3C(=O)O)n2)cc1 (stereo not drawn) | 102% |
| O=C(CSc1ncn[nH]1)Nc1nsc(-c2ccccc2)n1 | 79% |
| CCN(CC(=O)NCc1cccs1)C(=O)c1ccccc1F | 99.2% |
| O=C(CSc1nnc(-c2cccs2)n1Cc1ccccc1)N1CCc2ccccc2C1 | 97% |
| CCOC(=O)C1Sc2[nH]c(=O)sc2C(c2ccc(Cl)cc2)C1C(=O)OCC (stereo not drawn) | 7.38% (active) |
| CC1CC(C)(C)n2c(O)c(N=NC(N)=S)c3cccc1c32 (stereo not drawn) | 100% |
| COc1ccc(OC)c(/C=N/NC(=O)CSc2nnc(C)n2-c2ccccc2)c1 | 95.2% |
| Cn1c(=NC(=O)c2ccco2)sc2cccc(F)c21 | 103% |
| Cc1nc2cc(NC(=O)Nc3cccc(F)c3)ccc2n1C | 97.9% |
| Cc1ccccc1/[N+]([O-])=C/c1ccncc1 | 100% |
| CN1CCN(C2=NCCO2)CC1 | 100% |
